Results on 40 molecules are retold here after PubChem BioAssay (NCATS).

Records with an inconclusive call do not appear. The source made the active and inactive calls. Calls come from the whole dose curve; as a rule, active = well fitted cell-killing curve with a large enough effect; inconclusive = small, poorly fitted or top-dose-only effect, or effect the other way; inactive = no such curve, though single readings can be large or run the other way.
Potency is the fitted concentration of half-maximal effect.

The experiment can be described thus: Quantitative High-Throughput drug screen in 47 multiple myeloma cell lines against the NCATS MIPE library collection: MM1S_ATCC cell viability assay (AID 1918980). Note: nearly all actives have a fitted effect of over 45% in size. Particulars: MM1S myeloma viability, CellTiter-Glo ATP luminescence, 48 h; series mostly up to 45.8 µM. The text has this: PI: Beverly A. Mock Ph.D.
Laboratory of Cancer Biology and Genetics,
Center for Cancer Research, National Cancer Institute,
National Institute of Health, Bethesda, Maryland
Drug resistance and disease progression are common in multiple myeloma (MM) patients, underscoring the need for new therapeutic combinations. […] We hypothesized that effective combinations would reduce MYC expression and enhance p16 activity. […] These preclinical data identify potentially useful drug combinations for evaluation in drug-resistant MM and reveal potential mechanisms of combined drug sensitivity.
Described herein is the primary MIPE qHTS used to cherrypick compounds. Validated compounds were then further tested for potential synergistic activiy.
[1] Peat TJ, Gaikwad SM, Dubois W, Gyabaah-Kessie N, Zhang S, Gorjifard S, Phyo Z, Andres M, Hughitt VK, Simpson RM, Miller MA, Girvin AT, Taylor A, Williams D, D'Antonio N, Zhang Y, Rajagopalan A, Flietner E, Wilson K, Zhang X, Shinn P, Klumpp-Thomas C, McKnight C, Itkin Z, Chen L, Kazandijian D, Zhang J, Michalowski AM, Simmons JK, Keats J, Thomas CJ, Mock BA. Drug combinations identified by high-throughput screening promote cell cycle transition and upregulate Smad pathways in myeloma. Cancer Lett. 2023 Aug 1;568:216284. doi: 10.1016/j.canlet.2023.216284. Epub 2023 Jun 24. PMID: 37356470; PMCID: PMC10408729.
SEQUENCE No. (e.g., 1, 2, 3, etc.); […] (e.g., Cells, Incubation, Reagent, etc.); VALUE and DESCRIPTION.
1; Cells; 5 uL; white, solid bottom 1536-well Greiner assay plate.
2; Compounds; 23 nL; Kalypsis pin tool (Wako USA) equipped with a 1536-well pin head to transfer to the assay plates.
3; Incubation; 48 hours; 37C incubation.
4; Reagent;5uL; CellTiter Glo (Promega).
5; Detector; 425V; Luminescence; Viewlux PerkinElmer.
NOTES (numbers refer to Sequence numbers above)
1. The cell-based screening methods employed in this study were like those previously published. Briefly, the corresponding myeloma cell lines were screened in 1,536-well plates with 500 cells, 5-uL per well for inhibition of cell viability (assessed by measuring ATP levels with CellTiterGlo).
2. NCATS MIPE 4.0 library of approved and investigational drugs were added using the Kalypsis pin tool. Wells treated with DMSO only for 100% viability and media only for 0% viability were used as controls.
3. The assay plates were covered and incubated for 48 hours in a 37C, 5% CO2 incubator with controlled humidity.
4. After 48 hours, CellTilter-GloTM luminescent substrate mix (Promega) reagent was added to the assay plate and plates we incubated for 5 min at room temperature.
5. Signal was measured as median relative luminescence units on a ViewLux (PerkinElmer) multiplate reader.
[1] Heske CM, Davis MI, Baumgart JT, Wilson K, Gormally MV, Chen L, Zhang X, Ceribelli M, Duveau DY, Guha R, Ferrer M, Arnaldez FI, Ji J, Tran HL, Zhang Y, Mendoza A, Helman LJ, Thomas CJ. Matrix Screen Identifies Synergistic Combination of PARP Inhibitors and Nicotinamide Phosphoribosyltransferase (NAMPT) Inhibitors in Ewing Sarcoma. Clin Cancer Res. 2017 Dec 1;23(23):7301-7311. doi: 10.1158/1078-0432.CCR-17-1121. Epub 2017 Sep 12. PMID: 28899971; PMCID: PMC6636827.
For orientation: ATP-based viability assays read luminescence as a measure of living cells.
`CC(C)C[C@H](CC(=O)O)C(=O)N[C@@H](Cc1c[nH]c2ccccc12)C(=O)N[C@@H](C)c1ccccc1`: the Potency was 1.66 µM (active).
For `CS(=O)c1ccc(-c2nc(-c3ccc(F)cc3)c(-c3ccncc3)[nH]2)cc1` (stereo not given) the value was 38.2 µM (active); for `Cc1nnc(C(C)C)n1C1C[C@H]2CC[C@@H](C1)N2CC[C@H](NC(=O)C1CCC(F)(F)CC1)c1ccccc1` (stereo not given in full), 1.05 µM (active); for `C=C1C(=O)OC2C=C(C)CCC=C(C)CCC12` (stereo not given), 23.5 µM (active).
On to `COC[C@@H](c1ccc(C(F)(F)F)cc1)N1CCN(C2(C)CCN(C(=O)c3c(C)ncnc3C)CC2)C[C@H]1C`, for which the Potency is 2.35 µM (active).
As for `C[C@H]1[C@H](NC(=O)C(=NOC(C)(C)C(=O)O)c2csc(N)n2)C(=O)N1S(=O)(=O)O`, the Potency was 14.8 µM (active).
Then `N[C@H](CSC(c1ccccc1)(c1ccccc1)c1ccccc1)C(=O)O`, with 13.2 µM (active); and `CC(C)(C)c1cc(C(=O)O)c(NC(=O)Nc2ccc3[nH]ncc3c2)s1`, with 16.6 µM (active).
Then `Cc1c(O)cccc1C(=O)N[C@@H](CSc1ccccc1)[C@H](O)CN1C[C@H]2CCCC[C@@H]2C[C@@H]1C(=O)NC(C)(C)C`, with 20.9 µM (active).
For `CC(=O)OC1C(C)OC(Oc2c(-c3ccc(O)cc3)oc3cc(O)cc(O)c3c2=O)C(O)C1OC(C)=O` (stereo not given) the value was 20.9 µM (active).
`C[C@H](NC(=O)C(=O)Nc1ccccc1C(C)(C)C)C(=O)N[C@@H](CC(=O)O)C(=O)COc1c(F)c(F)cc(F)c1F`: the Potency was 11.8 µM (active).
For `CCn1c(C(=O)N(C2CC2)C2CC2)cc2c3c(ncn3C)c(Nc3cc(C)n(C)n3)nc21` the value was “inactive”.
Then `CC=CC(=O)N(CC)c1ccccc1C`, with 6.62 µM (active).
As for `CC(C)C(=O)Oc1ccc(CO)cc1[C@H](CCN(C(C)C)C(C)C)c1ccccc1`, the Potency entry was “inactive”.
For `O=C1c2c(O)cc(O)cc2O[C@H](c2cc(O)c(O)c(O)c2)[C@H]1O` the value was 20.9 µM (active); for `C[N+](C)(C)CC(=O)O`, “inactive”.
Consider `NC1CCC(Nc2nc(Nc3ccc(C(=O)N4CCCCC4)cc3)c3ncn(-c4cccc(F)c4)c3n2)CC1` (stereo not given), for which the Potency entry was “inactive”.
Then `C[C@@H]1CCN(C(=O)CC#N)C[C@H]1N(C)c1ncnc2[nH]ccc12`, with 2.64 µM (active).
For `O=C1c2ccccc2-[n+]2ccc3c([nH]c4ccccc43)c21` the value was 2.64 µM (active); for `O=c1c(-c2ccc(O)cc2)coc2cc(O)ccc12`, 13.2 µM (active).
As to `O=C(O)c1cc(O)c2c(c1)C(=O)c1cccc(O)c1C2=O`, the Potency entry was “inactive”.
Then `c1ccc2c(Cc3c[nH]c4ccccc34)c[nH]c2c1`, with 1.32 µM (active); and `Clc1ccc(-c2nc3sccn3c2C=NOCc2ccc(Cl)c(Cl)c2)cc1`, with “inactive”; and `CN1[C@@H]2CCC[C@@H]1CC(NC(=O)c1nn(C)c3ccccc13)C2` (stereo not given in full), with “inactive”.
For the molecule `COCCOC(=O)C1=C(C)NC2=C(C(=O)CC(c3ccccc3OC)C2)C1c1cccc(O)c1` (stereo not given), the Potency is 16.6 µM (active).
For the molecule `CN(C)C1CCN(C(=O)c2ccc(NC(=O)Nc3nc(N4CCOCC4)nc(N4CCOCC4)n3)cc2)CC1`, the Potency was 0.0332 µM (active).
For `CN[C@@H](C)C(=O)N[C@H]1CN(C(=O)CC(C)C)CC[C@H]2CC[C@@H](C(=O)NC(c3ccccc3)c3ccccc3)N2C1=O` the value was 9.35 µM (active).
`CC(=O)Oc1cc2c(s1)CCN(C(C(=O)C1CC1)c1ccccc1F)C2` (stereo not given): the Potency was 0.833 µM (active).
For `CN1C[C@H]2c3ccccc3Oc3ccc(Cl)cc3[C@@H]2C1` the value was “inactive”.
For `O=C(Nc1ccccc1-c1cn2c(CN3CCNCC3)csc2n1)c1cnc2ccccc2n1` the value was 23.5 µM (active).
For `O=C(CCCCCCC(=O)Nc1ccccc1)NO` the value was 2.96 µM (active); for `CN(C[C@@H]1COCCO1)S(=O)(=O)Nc1ccc2ccc3ncc(-c4cnn(C)c4)cc3c(=O)c2c1`, 16.6 µM (active); for `CN(C)Cc1cccc(N=C(c2ccccc2)c2c(O)[nH]c3cc(C(=O)N(C)C)ccc23)c1`, 16.6 µM (active).
In the case of `CC(C)(C)Cn1c(N)nc2ccc(-c3[nH]c(C(C)(C)C)nc3-c3ccc(F)cc3)nc21`, the Potency was 16.6 µM (active).
Then `CC[C@H]1OC(=O)[C@H](C)[C@@H](O[C@H]2C[C@@](C)(OC)[C@@H](O)[C@H](C)O2)[C@H](C)[C@@H](O[C@@H]2O[C@H](C)C[C@H](N(C)C)[C@@H]2O)[C@](C)(O)C[C@@H](C)CN(C)[C@H](C)[C@@H](O)[C@]1(C)O`, with 18.7 µM (active); and `NC(CO)(CO)CCc1ccc(Sc2cccc(OCc3ccccc3)c2)cc1Cl`, with 3.32 µM (active); and `CC(C(=O)O)c1ccc(-c2ccccc2)c(F)c1` (stereo not given), with 26.4 µM (active).
For `COc1cc2ncnc(Nc3ccc(F)c(Cl)c3)c2cc1OCCCN1CCOCC1` the value was 3.03 µM (active).
Then `CC1(C)Cc2c(sc(NC(=S)NC(=O)c3ccccc3)c2C(=O)O)CO1`, with 18.7 µM (active); and `CCC(CC)[C@H](NC(C)=O)[C@@H]1[C@H](O)[C@@H](C(=O)O)C[C@@H]1N=C(N)N`, with “inactive”.
